Only some compounds are listed: those with a hit (about 3.6% of all), similar ones and a draw of the others.
Abeta rescue: A-beta toxicity reversal in yeast; yeast expressing A-beta42, growth rescue, OD600, 48 h; response scale: 0% DMSO, 100% iron-clioquinol control; Potency, µM (top dose mostly 46.1 µM), most hits filed as activators; 410,000 compounds, 0.063% hits; AID 1347071; note: nearly all actives have a fitted effect of over 55% in size
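Yeast A-beta toxicity model in growth medium with pinned compounds, 48 h at 30 C; growth read as absorbance at 600 nm. Normalized to FeCl3/clioquinol equimolar mix (positive) and DMSO (negative).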
TDP43 rescue: TDP-43 toxicity inhibition in yeast; 410,000 compounds, 1.8% hits; AID 652104; TDP-43 expressing yeast growth rescue, BacTiter-Glo, 24 h; Potency, µM (top dose mostly 46.1 µM), without a hit: top-dose growth rescue (activation), usual class: activators; note: % of control where 0% means no effect; nearly all actives have a fitted effect of over 50% in size
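Cell-based yeast growth screen: TDP-43 expression induced in galactose, inoculum OD600=0.02 after raffinose pregrowth to mid-log. Read-out BacTiter-Glo luminescence at 24 hr, 30 deg C; inhibition of toxicity seen as signal increase.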
FUS suppressor: FUS proteinopathy suppression in yeast; S. cerevisiae FUS-expressing, growth rescue, OD600, 24 h; Potency, µM (top dose mostly 76.6 µM), most hits filed as activators; 390,000 compounds, 0.24% hits; AID 1347120;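 note: plate controls were DMSO vehicle for no effect and reference control for full effect; nearly all actives have a fitted effect of over 55% in size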
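Cultures pregrown in 2.5% raffinose medium are shifted to minimal medium containing 2% galactose to express toxic FUS. Compounds are tested at several concentrations. After 24hr at 30C, growth is quantified at 600 nm absorbance.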
ClpP mod: qHTS Assay for Activators of ClpP; ATP-dependent Clp protease proteolytic subunit (Bacillus subtilis (strain 168)), P80244; purified B. subtilis ClpP, FRET peptide cleavage, 20 min; Potency, µM (titrated, usually from 57.5 µM), without a hit: at the top dose activity change, negative = active; 340,000 compounds, 1.9% hits; active = well fitted falling curve with a large enough effect; inconclusive = small, poorly fitted or top-dose-only effect; inactive = no such curve, though single readings can be large or run the other way; note: the source files actives as falling curves though it sought activators and does not explain the sign; nearly all actives have a fitted effect of over 65% in size
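Purified B. subtilis ClpP, 10 microg/mL final in Tris/HCl pH8 with KCl, BSA, glycerol and Tween-20, cleaved an Abz/nitrotyrosine-quenched decapeptide. Fluorescence (ex 320, em 430) was read at 0 and 20 min at room temperature. Delta was normalized to 5.8 microM ADEP and DMSO/no-enzyme controls.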
Mm-Cpn inhibitor: inhibitors of Methanococcus maripaludis chaperonin TRiC (MmCpn); purified Mm-Cpn ATPase, ADP Transcreener TR-FRET; AID 504842; Potency, µM (top dose mostly 76.9 µM), for the others: at the top dose activity, negative = inhibition, usual class: inhibitors; 330,000 compounds, 0.031% hits; note: % is set by controls: 0 for no effect and ±100 for the full control effect; nearly all actives have a fitted effect of over 80% in size
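Compound-treated chaperonin, 25 nM final, turns over 10 uM ATP at 37°C for 30 min following a 10 min preincubation; ADP generated competes with ADP-d2 for Eu-cryptate antibody, lowering FRET.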
aSyn rescue: alpha-synuclein toxicity inhibition in yeast; Yeast expressing alpha-synuclein, growth rescue, BacTiter-Glo, 24 h; Potency, µM (highest dose often 46.1 µM), for the others: at the top dose growth rescue (activation), hits mostly activators; 370,000 compounds, 0.14% hits; note: % of control where 0% means no effect; nearly all actives have a fitted effect of over 65% in size
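Rescue of yeast growth: cells expressing toxic alpha-synuclein, induced in galactose at OD600 0.02, incubated with compound 24 h at 30 C. ATP luminescence quantified growth; inhibitors of toxicity appear as activators.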
ClpP inh valid: inhibits B. subtilis ClpP protease, hit validation; shares compounds with ClpP mod; purified B. subtilis ClpP, FRET-FV substrate cleavage, 20 min; 470 compounds, 40% hits; Potency, µM (highest dose often 57.5 µM), inactives show top-dose activity change, negative = inhibition, hits mostly inhibitors; note: % is set by controls: 0 for no effect and ±100 for the full control effect; nearly all actives have a fitted effect of over 70% in size
Active calls of the source: *; i = inactive; ? = inconclusive; · = no result given; [ ] = another dose, or the depositor's remark. Unless noted, calls come from the whole dose curve; as a rule, active = well fitted curve in the direction sought with a large enough effect; inconclusive = small, poorly fitted or top-dose-only effect, or another doubt; inactive = no such curve, though single readings can be large; an effect the other way counts as inactive or inconclusive. Potency is the fitted concentration of half-maximal effect.

SMILES | Abeta rescue | TDP43 rescue | FUS suppressor | ClpP mod | Mm-Cpn inhibitor | aSyn rescue | ClpP inh valid
Cc1ccc2c(c1)CCC2=O | · | · | · | 2% | · | 13% | ·
O=c1c2ccccc2oc2cc(Br)ccc12 | i | 9% | i | · | · | ? | ·
Fc1ccccc1N1CCN(c2nnc(C(F)(F)F)c3nnn(Cc4ccccc4)c23)CC1 | i | 3% | i | 7.9µM* | · | · | 19µM*
CCOC(=O)C1(Cc2cccc(OC)c2)CCN(Cc2cccn2-c2nccs2)CC1 | i | -9%[9.22 µM] | i | · | 0% | 0% | ·
C=CCN(C(=O)[C@@H](CCCC)[C@@H](O)c1ccc(C(C)=O)cc1)c1ccccc1 | · | · | i | · | · | · | ·
CC(C)CNc1ncnc2nc[nH]c12 | · | · | · | -1% | · | -1% | ·
CCCNC(=O)c1ccc(-c2nc3ccccc3s2)s1 | i | -22% | ? | 2.8µM* | -7% | -2% | 24µM*
O=C(c1cc2c(=O)n3ccccc3nc2s1)N1CCOCC1 | i | 14% | · | 4.5µM* | 0% | -10% | 24µM*
Cc1ccc(NC(=O)c2ccc(NC(=O)c3ccccc3)cc2)cc1C | i | -28% | · | 202% | -2% | -4% | 24µM*
CC(=O)Nc1ccc(Nc2nc(C)nc3c2oc2ccccc23)cc1 | i | 14% | i | 14% | -4% | 0% | ·
COc1ccc(-c2cc(-c3cccs3)c(C#N)c(SCC(=O)NCc3ccccc3)n2)cc1 | i | 9% | i | 2% | -4% | 0% | ·
CCOC(=O)c1c(C)[nH]c(C)c1S(=O)(=O)N1CCCC(C(=O)Nc2ccc(F)cc2F)C1 (stereo not drawn) | i | ? | i | 0% | · | · | ·
Cc1ccc(C(=O)Nc2cccc(-c3nc4ccccc4o3)c2)c(Cl)c1 | i | 21% | i | 76% | · | · | ?
CCCCCNC(=O)C(c1ccc(-c2ccccc2)cc1)n1c(=O)c(-c2cc3ccccc3[nH]2)nc2ccccc21 (stereo not drawn) | i | ? | i | 48% | · | 0% | 14%
CCOc1ccc(CC(=O)Nc2c(C(=O)Nc3ccccc3)oc3ccccc23)cc1OCC | i | 7% | i | 231% | 1% | -2% | ?
COc1cc2ccccc2cc1C(=O)NCC(c1cccs1)N(C)C (stereo not drawn) | i | 14%[9.22 µM] | i | 3.2µM* | -1% | 2% | ?
CCN(Cc1ccccc1)C(=O)Cn1c(=O)n(Cc2ccccc2)c(=O)c2c1c1cc(OC)ccc1n2C | i | 4% | i | 0.71µM* | · | · | 27µM*
O=C(Nc1ccc(F)cc1)N1CCN2C(=O)c3ccccc3C12c1ccccc1 (stereo not drawn) | i | 18% | · | 4µM* | 0% | -1% | 1%
CC(C)CCNC(=O)COc1ccc2c(c1)C(=O)CC(C)(C)O2 | i | 4% | i | 28µM* | -5% | 1% | 15µM*
COc1cccc(NC(=O)c2cc([N+](=O)[O-])ccc2NCc2cccnc2)c1 | i | 11% | · | 42% | 0% | 9% | 0%
Nc1nc(N2CCN(C(=O)c3ccco3)CC2)nc2ccccc12 | i | 11% | i | 4.5µM* | 1% | 0% | 27µM*
CC(C)C[C@@H](COCc1ccc(Cl)cc1)N1CCN(C(=O)c2ccc(C(F)(F)F)cc2)CCC1=O | i | 0% | ? | 2% | · | ? | ·
Fc1cc(F)c2nc(Nc3nc4cc5c(cc4s3)OCO5)sc2c1 | i | 9% | i | 8.9µM* | -3% | -2% | ?
COc1ccccc1CNC(=O)c1nnn(CC(=O)Nc2c(C)cccc2C)c1N | i | 23% | i | -2% | · | · | ·
COc1ccc(F)cc1S(=O)(=O)NCCc1csc2nc(-c3cccc(C)c3)nn12 | i | 10% | ? | 0% | · | · | ·
SMILES | Abeta rescue | TDP43 rescue | FUS suppressor | ClpP mod | Mm-Cpn inhibitor | aSyn rescue | ClpP inh valid
O=S(=O)(c1ccccc1)N1CCC2(CC1)OCCN2S(=O)(=O)c1cccs1 | i | -3% | i | 33% | -2% | 12% | 0%
O=C(NCc1ccccc1)C(c1ccc(C(F)(F)F)cc1)n1c(=O)c(-c2cc3ccccc3[nH]2)nc2ccccc21 (stereo not drawn) | ? | 0% | ? | 28% | · | 7.1µM* | -5%
Cc1ccccc1OCC(=O)Nc1nc(-c2ccncc2)cs1 | i | 27% | · | 0% | -4% | -3% | ·
CCOc1ccccc1CNC(=O)c1cc2c(=O)n(Cc3cccnc3)ccc2nc1C | i | 3% | i | 6.3µM* | · | · | -2%
CCOc1ccc(N2CC(C(=O)Nc3ccc(S(=O)(=O)N4CCCCC4)cc3)CC2=O)cc1 (stereo not drawn) | i | 31% | i | 7.9µM* | 4% | 3% | -1%
Cc1c(CNC2CCC(C)CC2)c(C(=O)O)c(C)n1Cc1ccc(Cl)cc1 (stereo not drawn) | i | -3% | i | 0% | · | · | ·
COc1ccc(S(=O)(=O)N(C)c2ccc(C(=O)N3CCOCC3)cc2)cc1 | i | 0% | i | 2.2µM* | 2% | 5% | 0%
O=C(Nc1ccc(Br)cc1)c1cc(-c2cccs2)nc2ccccc12 | i | 12% | i | 38% | · | · | 24µM*
COC(=O)[C@@]12CCCCN1[C@H](c1ccc(-c3ccccc3)cc1)[C@H]1C(=O)N(C)C(=O)[C@H]12 | i | 12% | i | -1% | 3% | 3% | ·
COc1cc(OC)c(NC(=O)Cn2ncn3c(cc4cc(C)ccc43)c2=O)cc1Cl | i | 15% | i | -7% | · | · | ·
Cc1cc(C)cc(N(CC(=O)Nc2ccc(-c3nc4ccc(C)cc4s3)cc2)S(C)(=O)=O)c1 | i | 0% | i | 10µM* | -13% | -6% | 19µM*
CCCC1CCC(c2ccc(C(N)=O)cc2)CC1 (stereo not drawn) | i | 0% | i | 74% | -8% | -4% | 0%
CN1CCc2c(sc3c2C(=O)NC(c2ccccc2)N3)C1 (stereo not drawn) | i | 7% | i | 1% | -5% | -2% | ·
COc1ccc(NC(=O)Cn2c(=O)n(Cc3ccccc3)c(=O)c3sc4ccccc4c32)cc1 | i | 24% | i | -13% | · | · | ·
COCCCNC(=O)CC(NS(=O)(=O)c1ccc(C)cc1)c1ccco1 (stereo not drawn) | i | 1% | i | 3.2µM* | 1% | 0% | -7%
Cc1ccc(Cl)cc1NC(=O)CCc1c(C)nc2c3cccnc3nn2c1C | i | -9% | i | 3.5µM* | · | · | 19µM*
Cc1ccc(C)c(N2CCN(c3ncnc4c3cnn4-c3ccccc3)CC2)c1 | i | -5% | i | ? | 0% | 1% | ·

Compound activity (PubChem BioAssay)
